Data on 62 molecules can be found in PubChem BioAssay AID624139 (Broad Institute, 2012).

Structures are written as SMILES. About 220 (1.3%) of roughly 17,000 compounds were called active.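 Rule for the calls: active = spot fluorescence over background significantly raised, with a chance value under 7% in all four replicate spots of the compound; inactive = the rest.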 Shown is part of a subset that was picked to be rich in actives.

The target in this test is Nuclear factor NF-kappa-B p105 subunit (Homo sapiens) (UniProt P19838). The experiment in a line: small molecules binding NF-kappa-B p105/p50 – biochemical, small molecule microarray, anti-His fluorescence, primary screen (AID 624139).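 Note: probe protein is his-tagged human p50 processed subunit at 1 µg/ml.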
Nuclear factor NF-kappa-B p105 subunit (Homo sapiens), sequence (P19838 1-433 limits assumed): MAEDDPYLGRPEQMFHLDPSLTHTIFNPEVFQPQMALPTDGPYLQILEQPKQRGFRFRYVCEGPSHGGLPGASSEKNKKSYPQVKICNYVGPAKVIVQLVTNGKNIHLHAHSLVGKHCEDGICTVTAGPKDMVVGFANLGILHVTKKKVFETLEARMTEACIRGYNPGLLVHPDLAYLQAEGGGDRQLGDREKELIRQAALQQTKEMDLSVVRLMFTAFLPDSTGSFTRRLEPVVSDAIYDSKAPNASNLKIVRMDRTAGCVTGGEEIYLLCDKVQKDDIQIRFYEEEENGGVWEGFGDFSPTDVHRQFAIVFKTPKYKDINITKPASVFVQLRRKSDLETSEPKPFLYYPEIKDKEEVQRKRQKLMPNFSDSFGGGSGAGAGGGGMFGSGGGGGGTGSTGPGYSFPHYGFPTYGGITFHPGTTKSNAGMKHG
For the molecule `Cc1cc(C)c(NC(=O)CCCC(=O)O)c(C)c1`, the outcome was inactive.

Take `C[C@H]1CN([C@@H](C)CO)C(=O)c2cc(NC(=O)Nc3cccc4ccccc34)ccc2O[C@@H]1CN(C)C`: the molecule was classed as inactive.

Take `C[C@H]1CN([C@@H](C)CO)C(=O)Cc2cc(NC(=O)Nc3ccc(F)cc3)ccc2O[C@@H]1CN(C)C(=O)NC1CCCCC1`: the call was inactive.

For the molecule `O=C1O[C@H](c2ccccc2)[C@H](c2ccccc2)N2[C@H]1[C@@H](C(=O)N1CCN(c3ncccn3)CC1)[C@]1(C(=O)Nc3ccccc31)[C@H]2c1ccc(OCCO)cc1`, the molecule was classed as inactive.

In the case of `COC(=O)c1c(CC[C@@H](CO)NC(=O)Nc2ncn[nH]2)oc(C(=O)Cc2ccccc2)c1C(=O)OC`, the call was inactive.

In the case of `CC(C)NC(=O)N(C)C[C@H]1OCCCC[C@H](C)Oc2ccc(NC(=O)CCCN(C)C)cc2C(=O)N([C@@H](C)CO)C[C@H]1C`, the call was inactive.

For `CC(C)NC(=O)Nc1ccc2c(c1)C(=O)N([C@@H](C)CO)C[C@H](C)[C@@H](CN(C)Cc1ccc(C(=O)O)cc1)OCCCC[C@H](C)O2`, the result was inactive.

In the case of `CCCN(C)C[C@@H]1Oc2ncc(C#Cc3ccccc3)cc2C(=O)N([C@H](C)CO)C[C@@H]1C`, the call was inactive.

On to `O=c1[nH]c(CSCCO)nc2c1C1(CCCCC1)Cc1ccccc1-2`, for which the result was inactive.

Consider `C[C@@H]1CCCCO[C@@H](CN(C)S(=O)(=O)c2ccccc2)[C@@H](C)CN([C@@H](C)CO)C(=O)c2cc(NS(=O)(=O)c3cn(C)cn3)ccc2O1`, for which the call was inactive.

For `C[C@H]1CN([C@@H](C)CO)C(=O)Cc2cc(NS(C)(=O)=O)ccc2O[C@@H]1CN(C)S(=O)(=O)c1cccs1`, the outcome was inactive.

`COc1cc(C)c(C(=O)Oc2cc(C)c(C(=O)Oc3cc(C)c(C(=O)NC(C)C(=O)O)c(O)c3)c(O[C@@H]3O[C@H](CO)[C@@H](O)[C@H](O)[C@H]3OC(C)=O)c2)c(OC)c1` (some centres not stated): the molecule was called inactive.

`O=C(CS(=O)(=O)c1ccccc1)Nc1ccc2c(c1)OCCO2`: the molecule was classed as inactive.

Turning to `CC(C)NC(=O)N(C)C[C@@H]1OCCCC[C@@H](C)Oc2ccc(NC(=O)Nc3ccccc3)cc2C(=O)N([C@H](C)CO)C[C@@H]1C`, the result was inactive.

Regarding `C[C@H]1CN([C@@H](C)CO)C(=O)c2cccc(NC(=O)Nc3ccc(C(F)(F)F)cc3)c2O[C@H]1CN(C)C(=O)NC1CCCCC1`, the call was active.

Consider `CCOC(=O)c1nnn(-c2nonc2-n2cccc2)c1CN1CCOCC1`, for which the molecule was called inactive.

Take `COC(=O)C(CC#Cc1ccc2c(c1)[C@]1(C(=O)N2)[C@H](c2ccc(O)cc2)N2[C@H](c3ccccc3)[C@H](c3ccccc3)OC(=O)[C@H]2[C@@H]1C(=O)NC[C@H](O)c1ccccc1)C(=O)OC`: the call was inactive.

In the case of `C[C@@H]1CN([C@H](C)CO)C(=O)c2cc(NS(=O)(=O)c3cccs3)ccc2O[C@@H](C)CCCCO[C@@H]1CN(C)S(=O)(=O)c1cccs1`, the result was inactive.

As for `C[C@@H]1CCCCO[C@@H](CN(C)C(=O)Nc2ccc(F)cc2)[C@H](C)CN([C@@H](C)CO)C(=O)c2cc(NS(=O)(=O)c3ccccc3)ccc2O1`, the outcome was inactive.

Take `C[C@H]1CCCCO[C@@H](CN(C)C(=O)Nc2ccccc2)[C@@H](C)CN([C@@H](C)CO)C(=O)c2cc(NC(=O)CCC(F)(F)F)ccc2O1`: the outcome was inactive.

As to `CCOC(=O)Cc1csc(NC(=O)c2sc3cccc(F)c3c2Cl)n1`, the result was inactive.

In the case of `O=c1c(-c2ccc(O[C@@H]3O[C@H](CO)[C@@H](O)[C@H](O)[C@H]3O)cc2)coc2c([C@@H]3O[C@H](CO)[C@@H](O)[C@H](O)[C@H]3O)c(O)cc(O)c12`, the molecule was called inactive.

Take `C[C@@H]1CN([C@@H](C)CO)C(=O)c2cccc(NC(=O)Nc3ccc(F)cc3)c2O[C@H]1CN(C)C(=O)Nc1ccc(F)cc1`: the result was inactive.

Regarding `Cc1noc(C)c1S(=O)(=O)N(C)C[C@H]1Oc2ccc(NC(=O)Nc3cccc4ccccc34)cc2CC(=O)N([C@@H](C)CO)C[C@H]1C`, the outcome was inactive.

For the molecule `Cc1noc(C)c1NC(=O)Nc1ccc2c(c1)CC(=O)N([C@H](C)CO)C[C@H](C)[C@H](CN(C)C(=O)NC(C)C)O2`, the molecule was called inactive.

Take `C[C@@H]1CN([C@H](C)CO)C(=O)CCCn2nncc2CO[C@@H]1CN(C)C`: the call was inactive.

For `C[C@H](CO)N1C[C@H](C)[C@H](CN(C)C(=O)NC2CCCC2)Oc2ncc(-c3ccc(F)cc3)cc2C1=O`, the call was inactive.

In the case of `COc1ccc(S(=O)(=O)N(C)C[C@@H]2Oc3ccc(NS(=O)(=O)c4ccc(Cl)cc4)cc3C(=O)N([C@H](C)CO)C[C@H]2C)cc1`, the molecule was called inactive.

For `O=C1C(=O)N(CCn2c3ccccc3c3nc4ccccc4nc32)c2ccccc21`, the result was inactive.

`N#Cc1c(SCC(=O)Nc2ccccc2)ncc2cc3ccccc3nc12`: the molecule was called inactive.

`C[C@@H]1CCCCO[C@@H](CN(C)Cc2ccncc2)[C@H](C)CN([C@H](C)CO)C(=O)c2cc(N(C)C)ccc2O1`: the molecule was called inactive.

On to `C[C@@H]1CN([C@H](C)CO)C(=O)Cc2cc(NC(=O)Cc3cn(C)c4ccccc34)ccc2O[C@@H]1CN(C)Cc1ccc(C(F)(F)F)cc1`, for which the molecule was called inactive.

As for `C[C@H](CO)N1C[C@H](C)[C@@H](CN(C)Cc2cccc3c2OCCCO3)OCc2cn(nn2)CCCC1=O`, the result was inactive.

Regarding `CC(C)NC(=O)Nc1ccc2c(c1)C(=O)N([C@H](C)CO)C[C@H](C)[C@H](CN(C)C(=O)CCC(F)(F)F)OCCCC[C@H](C)O2`, the outcome was inactive.

Turning to `C[C@@H]1CN([C@H](C)CO)C(=O)Cc2cc(NC(=O)Cc3ccccc3)ccc2O[C@H]1CN(C)S(=O)(=O)c1cccs1`, the molecule was called inactive.

Turning to `Cc1nnc(SCc2ccc(C(=O)c3ccc(Cl)cc3)o2)n1-c1ccccc1`, the result was inactive.

With `CCC1(C)C(=O)C=C2C(=COC(C)=C2C)C1O` (configuration not stated), the call was inactive.

Take `C[C@@H]1CCCCO[C@H](CN(C)S(=O)(=O)c2cccs2)[C@@H](C)CN([C@@H](C)CO)C(=O)c2cc(NC(=O)Nc3ccc4c(c3)OCO4)ccc2O1`: the molecule was classed as inactive.

For the molecule `C[C@@H]1CCCCO[C@@H](CN(C)C(=O)c2ccccc2)[C@H](C)CN([C@@H](C)CO)C(=O)c2cc(NS(C)(=O)=O)ccc2O1`, the molecule was classed as inactive.

On to `CCOc1ccc(-c2cn(S(=O)(=O)c3cccc4nsnc34)nc2N)cc1`, for which the result was inactive.

On to `CC(C)NC(=O)N(C)C[C@H]1OCCCC[C@H](C)Oc2ccc(NC(=O)CCC(F)(F)F)cc2C(=O)N([C@@H](C)CO)C[C@@H]1C`, for which the molecule was classed as inactive.

As to `CC(C)NC(=O)Nc1ccc2c(c1)CC(=O)N([C@@H](C)CO)C[C@@H](C)[C@H](CN(C)Cc1ccc(C(F)(F)F)cc1)O2`, the result was inactive.

With `C[C@@H]1CN([C@@H](C)CO)C(=O)CCCn2nncc2CO[C@H]1CN(C)Cc1ccc(C(F)(F)F)cc1`, the molecule was classed as inactive.

Turning to `C[C@@H]1CN([C@@H](C)CO)C(=O)Cc2cc(NC(=O)Cc3ccccc3)ccc2O[C@@H]1CN(C)C(=O)Nc1ccc2c(c1)OCO2`, the molecule was called inactive.

Consider `C[C@@H]1CN([C@H](C)CO)C(=O)c2cc(NC(=O)CCCN(C)C)ccc2O[C@H]1CN(C)Cc1ccc(C(=O)O)cc1`, for which the molecule was classed as inactive.

For the molecule `CC(C)NC(=O)Nc1ccc2c(c1)C(=O)N([C@H](C)CO)C[C@@H](C)[C@H](CN(C)S(C)(=O)=O)O2`, the outcome was inactive.

With `C[C@@H]1CCCCO[C@@H](CN(C)C(=O)CCC(F)(F)F)[C@@H](C)CN([C@H](C)CO)C(=O)c2cc(NC(=O)CCC(F)(F)F)ccc2O1`, the molecule was called inactive.

For the molecule `C[C@@H]1CN([C@H](C)CO)C(=O)Cc2cc(NS(=O)(=O)c3ccc(Cl)cc3)ccc2O[C@@H]1CN(C)S(=O)(=O)c1ccc(Cl)cc1`, the molecule was called inactive.

With `CC(C)(C)[C@H]1C=C(C(=O)NCc2ccccc2)O[C@@H](OCc2ccc(CO)cc2)C1`, the call was inactive.

In the case of `CO[C@H]1O[C@H](CO)[C@@H](OC(=O)Nc2ccccc2)[C@H](OC(=O)Nc2ccc3c(c2)OCO3)[C@H]1OC(=O)Nc1ccc2c(c1)OCO2`, the call was inactive.

As to `C[C@H](CO)N1C[C@H](C)[C@@H](CN(C)C(=O)Nc2ccccc2)Oc2ccc(N(C)C)cc2C1=O`, the molecule was classed as inactive.

Turning to `Cc1noc(C)c1S(=O)(=O)Nc1ccc2c(c1)C(=O)N([C@@H](C)CO)C[C@@H](C)[C@H](CN(C)C(=O)NC(C)C)OCCCC[C@@H](C)O2`, the result was active.

For `COCCOC(=O)N1C(=O)[C@@]2(c3cc(C#CCC(C(=O)OC)C(=O)OC)ccc31)[C@H](c1ccc(OCCO)cc1)N1[C@H](c3ccccc3)[C@H](c3ccccc3)OC(=O)[C@H]1[C@@H]2C(=O)NC[C@H](O)c1ccccc1`, the call was inactive.

For the molecule `C[C@H]1CN([C@@H](C)CO)C(=O)CCCn2cc(nn2)CO[C@@H]1CN(C)S(=O)(=O)c1ccc(-n2cccn2)cc1`, the call was inactive.

As to `C[C@H](CO)N1C[C@H](C)[C@H](CN(C)C(=O)Nc2ccccc2C(F)(F)F)OCc2cn(nn2)CCCC1=O`, the molecule was classed as inactive.

`Cc1noc(C)c1NC(=O)Nc1ccc2c(c1)C(=O)N([C@H](C)CO)C[C@H](C)[C@H](CN(C)C(=O)C1CCCCC1)OCCCC[C@@H](C)O2`: the molecule was called inactive.

For `O=C(CNS(=O)(=O)c1cccc(C(F)(F)F)c1)Nc1ccccc1F`, the call was inactive.

Consider `C[C@H](CO)N1C[C@H](C)[C@H](CN(C)S(=O)(=O)c2cn(C)cn2)Oc2c(NC(=O)C3CCOCC3)cccc2C1=O`, for which the outcome was inactive.

Turning to `C[C@H](CO)N1C[C@H](C)[C@@H](CN(C)C(=O)Nc2cccc3ccccc23)OCCCC[C@H](C)Oc2ccc(N(C)C)cc2C1=O`, the molecule was called active.

Turning to `Cc1noc(C)c1NC(=O)N(C)C[C@@H]1OCCCC[C@H](C)Oc2ccc(NC(=O)CCC(F)(F)F)cc2C(=O)N([C@@H](C)CO)C[C@@H]1C`, the outcome was inactive.

On to `C=CC[C@]1(C(=O)NCC(O)CO)N=C(c2ccc(OCCCO)cc2)O[C@H]1c1ccccc1` (some centres not stated), for which the outcome was inactive.

As to `COc1ccc(C)cc1S(=O)(=O)N(C)CC(=O)Nc1ccccc1SC`, the molecule was called inactive.
